The values below come from PubChem BioAssay (NCATS).

SMILES strings stand for the structures. “And” between values parts separate entries of the source, which are not always exact repeats. Equal values may be shown once. Records with an inconclusive call do not appear. A number with no mark means an inactive call. The source made the active and inactive calls. The call rests on the fitted dose curve; in most records, active means well fitted curve in the direction sought with a large enough effect; inconclusive means small, poorly fitted or top-dose-only effect, or another doubt; inactive means no such curve, though single readings can be large; an effect the other way counts as inactive or inconclusive.

The nature of assay [1]: Viability qHTS for spleen associated tyrosine kinase inhibitor (SYKi) drug resistant MV4-11 cells (AID 1963824). Further: nearly all actives have a fitted effect of over 35% in size. The following applies: SYKi-resistant MV4-11 viability, CellTiter-Glo, 72 h; series mostly up to 45 µM. A digest of the protocol: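 SYK-inhibitor-resistant MV4-11 AML cells were seeded at 500 per well onto compound and cultured 72 hours (37 °C, 5% CO2). CellTiter-Glo was then added, and after 10 min at room temperature, luminescence gave viability.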

Assay [2] in a line: Quantitative highthroughput screen to assess conditional lethalithy of NOMO1 cells grown in RPMI1640 with untreated serum (RPMI+s) (AID 1963876). Further: nearly all actives have a fitted effect of over 35% in size.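 On Viability: 100% = DMSO wells and 0% = empty wells without cells.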 As to conditions: NOMO1 AML cells in RPMI+serum, CellTiter-Glo viability, 48 h; series mostly up to 45.8 µM. A digest of the protocol:
(§1)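 Each medium arm—HPLM with 10% dialyzed FBS, or RPMI1640 with 5 mM glucose and 10% untreated or dialyzed FBS—was screened against an 11-point, 3-fold compound titration for 48 h at 37 °C, with CellTiter-Glo luminescence as endpoint.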
On the technique in general: ATP-based viability assays read luminescence as a measure of living cells.

The nature of assay [3]: Quantitative highthroughput screen to assess conditional lethalithy of NOMO1 cells grown in RPMI1640 with dialyzed fetal bovine serum (RPMI+ds) (AID 1963877). Further: nearly all actives have a fitted effect of over 30% in size.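 On Viability: 100% = DMSO control wells and 0% = empty wells.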 The following applies: NOMO1 in RPMI+dialyzed FBS viability, ATP luminescence, 48 h; series mostly up to 45.8 µM. Summed up: as §1
Assay [4] is described as follows: Quantitative highthroughput screen to assess conditional lethalithy of P12 Ichikawa cells grown in Human Plasma-Like Medium with dialyzed fetal bovine serum (HPLM+ds) (AID 1963879). Further: nearly all actives have a fitted effect of over 35% in size. The following applies: ATP luminescence, 48 h; Potency: viability; series mostly up to 45.8 µM. A digest of the protocol:
as §1

Assay [5] in a line: Quantitative highthroughput screen to assess conditional lethalithy of SEM cells grown in Human Plasma-Like Medium with dialyzed fetal bovine serum (HPLM+ds) (AID 1963882). Further: nearly all actives have a fitted effect of over 35% in size. As to conditions: SEM B-ALL cells in HPLM+ds, CellTiter-Glo viability, 48 h; series mostly up to 45.8 µM. A digest of the protocol:
as §1

Assay [6] is described as follows: Quantitative highthroughput screen to assess conditional lethalithy of SEM cells grown in RPMI1640 with unreated serum (RPMI+s) (AID 1963883). Further: nearly all actives have a fitted effect of over 35% in size.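 On Viability: 100% = DMSO wells and 0% = empty wells without cells.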 As to conditions: SEM B-ALL cells, CellTiter-Glo viability, 48 h; series mostly up to 45.8 µM. Summed up: as §1
Assay [7] is described as follows: Cellular viability qHTS for adrenocortical cancer (ACC) cell line SW-13 (AID 1963989). Further: nearly all actives have a fitted effect of over 65% in size.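 On activity (max response): cells grown in serum-free medium with ITS supplement; on the % scale 0 is the no-effect control and ±100 the full control effect.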 The following applies: SW-13 ACC cells viability, CellTiter-Glo, 48 h; activity (max response): hits give low values. A digest of the protocol:
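Compound titrations (up to 46 uM final, in DMSO) were applied to SW-13 cells for 48 h at 37C/5% CO2. Reading used CellTiter-Glo after 20 min at room temperature; fitted curves yielded IC50 and efficacy.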
(In general: qHTS replaces the single test concentration by a dilution series.)

Assay [8] is described as follows: Cellular viability qHTS for adrenocortical cancer (ACC) cell line NCI-H295R (AID 1963990). Further: nearly all actives have a fitted effect of over 60% in size. The following applies: CellTiter-Glo ATP luminescence, 48 h; series mostly up to 46.1 µM. A digest of the protocol:
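Readout: CellTiter-Glo luminescence, 20 min RT. Exposure: 48 h, 37C/5% CO2. Cells: NCI-H295R, ITS-DMEM serum-free. Range: up to 46 uM. Analysis: 4PL fit, IC50 plus efficacy.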

A short description of assay [9]: Quantitative highthroughput screen to assess conditional lethalithy of P12 Ichikawa cells grown in RPMI1640 with dialyzed fetal bovine serum (RPMI+ds) (AID 1963880). Further: nearly all actives have a fitted effect of over 35% in size.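 On Viability: 100% = DMSO wells and 0% = empty wells on each plate.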 The following applies: ATP luminescence, 48 h; Potency: P12-Ichikawa viability; series mostly up to 45.8 µM. A digest of the protocol: as §1
Assay [10] in a line: Quantitative highthroughput screen to assess conditional lethalithy of P12 Ichikawa cells grown in RPMI1640 with untreated serum (RPMI+s) (AID 1963881). Further: nearly all actives have a fitted effect of over 35% in size.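 On Viability: 100% = DMSO wells and 0% = empty wells without cells.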 The following applies: ATP luminescence, 48 h; Potency: viability; series mostly up to 45.8 µM. Summed up:
as §1

Assay [11] in a line: Quantitative highthroughput screen to assess conditional lethalithy of SEM cells grown in RPMI1640 with dialyzed fetal bovine serum (RPMI+ds) (AID 1963884). Further: nearly all actives have a fitted effect of over 35% in size.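 On Viability: 100% = DMSO control wells and 0% = empty wells without cells.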 The following applies: SEM B-ALL cells, RPMI+dialyzed FBS, CellTiter-Glo viability, 48 h; series mostly up to 45.8 µM. Summed up: as §1
The nature of assay [12]: Quantitative highthroughput screen to assess conditional lethalithy of NOMO1 cells grown in Human Plasma-Like Medium with dialyzed fetal bovine serum (HPLM+ds) (AID 1963878). Further: nearly all actives have a fitted effect of over 35% in size.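 On Viability: 100% = DMSO wells and 0% = empty wells on each plate.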 The following applies: NOMO1 AML cells in HPLM+ds, CellTiter-Glo viability, 48 h; series mostly up to 45.8 µM. A digest of the protocol: as §1
Potency means the concentration at half of the fitted maximal effect.

In the case of `CC(=O)SCC(Cc1ccccc1)C(=O)NCC(=O)OCc1ccccc1` (centres undefined), the Potency in assay [1] is 20.9 µM (active); in assay [2] it was 6.62 µM (active); in assay [3] it was 6.62 µM (active); in [4] it was 18.7 µM (active). Further, the Potency entry in assay [5], in [6] and in assay [8] was “inactive” each time. For the same compound, in assay [7], the activity (max response) was -5.9%.

For `CN(Cc1cc(Br)cc(Br)c1N)C1CCCCC1`, the Potency in [1] is 10.6 µM (active). In addition, the Potency entry in [2], in assay [3], in assay [9], in assay [10], in assay [5] and in assay [6] was “inactive” each time. For the same compound, the Potency result in assay [11] is “inactive”.

Take `O=C(Nc1cc(Cl)cc2c1[nH]c1cnccc12)c1cccnc1`: the Potency in assay [1] was 3.55 µM (active). Further, the Potency entry in assay [2], in assay [3], in [4], in assay [9], in assay [10] and in [5] was “inactive” each time. The activity (max response) in assay [7] was 7.23%.

In the case of `NC(=O)c1ccc2nc(-c3ccc(Oc4ccc(Cl)cc4)cc3)[nH]c2c1`, the Potency is 2.95 µM (active) and 8.2 µM (active) in assay [1]; 28.2 µM (active) in assay [7]; 25.1 µM (active) in assay [8]. Further, the Potency result in assay [2], in [3], in assay [4] and in assay [9] was “inactive” each time.

`C[C@@H]1CN(Cc2ccc(F)cc2)[C@@H](C)CN1C(=O)c1cc2c(C(=O)C(=O)N(C)C)cn(C)c2cc1Cl`: in [1], the Potency was 16.4 µM (active). The Potency entry in assay [2], in assay [3], in [4], in [9], in [10] and in [5] was “inactive” in each case.

Turning to `c1cc(-c2sc(-c3ccncc3)c(-c3ccncc3)c2-c2ccncc2)ccn1`, the Potency in [1] is 18.6 µM (active); in assay [5], 2.96 µM (active); in [6], 2.35 µM (active); in assay [11], 2.64 µM (active). For the same compound, the Potency entry in assay [2], in assay [3], in [4], in assay [9] and in [10] was “inactive” throughout. Besides, in assay [7], the activity (max response) was 2.5%.

Turning to `Cc1ccc(Nc2cc(-c3cccc(N4C(=O)c5ccccc5C4=O)c3)ncn2)cc1NS(C)(=O)=O`, the Potency in [1] is 16.6 µM (active). In addition, the Potency result in [2], in assay [3], in assay [12], in assay [9], in [10] and in [6] was “inactive” in each case.

For the compound `CN1CCN(C2=Nc3cc(Cl)ccc3Nc3ccccc32)CC1`, the Potency result in assay [1], in assay [2], in [3], in assay [4], in [9] and in [10] was “inactive” throughout. In [7], the activity (max response) was -14.9%.

For the compound `CO[C@H]1C=CO[C@@]2(C)Oc3c(C)c(O)c4c(O)c(c5c(c4c3C2=O)NC2(CCN(CC(C)C)CC2)N=5)=NC(=O)C(C)=CC=C[C@H](C)[C@H](O)[C@@H](C)[C@@H](O)[C@@H](C)[C@H](OC(C)=O)[C@H]1C`, the Potency in assay [1] was 18.4 µM (active). Moreover, the Potency result in [2], in [3], in assay [12], in assay [9], in assay [5] and in assay [11] was “inactive” each time.

As for `O=C(C1CC1)N1CC[C@@H](Cn2c(-c3ccc(-c4ccc5occc5c4)cc3)nc3cnccc32)C1`, the Potency in assay [1] was 14.8 µM (active). Besides, the Potency result in [2], in assay [3], in assay [4], in assay [9], in assay [5] and in assay [6] was “inactive” each time. Besides, in assay [11], the Potency entry was “inactive”.

`CN1CCC(CNc2ccc3ncc(-c4cccc(OC(F)(F)F)c4)n3n2)CC1`: the Potency in assay [1] was 41.1 nM (active) and 132 nM (active); in assay [2] it was 23.5 µM (active); in assay [3] it was 23.5 µM (active); in assay [12], 18.7 µM (active); in assay [5], 5.9 µM (active); in assay [6], 4.69 µM (active). Also, the values for the Potency in assay [11], in [7] and in [8] were 1.32 µM (active), 15.8 µM (active) and 8.91 µM (active), respectively.

As for `CCCNC(=O)Nc1ccc(Oc2ncnc3cc(OC)c(OC)cc23)cc1Cl`, the Potency in assay [1] is 0.517 µM (active). The Potency entry in [2], in [3], in [12], in assay [9], in assay [10] and in [8] was “inactive” each time. For the same compound, in assay [7], the activity (max response) was -6.45%.

Take `COc1cc([C@@H](CC(=O)O)c2ccc(C)c(CN3C[C@@H](C)Oc4ccccc4S3(=O)=O)c2)cc2nnn(C)c12`: the Potency in assay [1] was 7.42 µM (active); in [4], 8.31 µM (active); in assay [9] it was 18.6 µM (active); in assay [10] it was 14.8 µM (active). Also, the Potency result in assay [2], in assay [3] and in [8] was “inactive” in each case.

`Clc1ccc(C(c2ccc(Cl)cc2)n2cc[n+](CC(OCc3ccc(Cl)cc3Cl)c3ccc(Cl)cc3Cl)c2)cc1` (centres undefined): the Potency is 1.86 µM (active) in [1]; 20.9 µM (active) in assay [2]; 26.4 µM (active) in assay [3]; 26.4 µM (active) in assay [12]; 20.9 µM (active) in assay [10]; 16.6 µM (active) in assay [5]. Moreover, the Potency in assay [6] is 13.2 µM (active); in assay [11] it was 20.9 µM (active); in [7], 5.01 µM (active).

For the compound `Cc1cccc(-c2nn(C(=S)Nc3ccccc3)cc2-c2ccnc3ccccc23)n1`, the Potency in assay [1] was 18.6 µM (active). The Potency result in assay [2], in [3], in [12] and in assay [5] was “inactive” each time.

As for `Cc1ccc(C(=O)Nc2ccc(Oc3cc4cnn(C)c4cc3-c3cn[nH]c3)c(F)c2)c(=O)n1-c1ccc(F)cc1`, the Potency in assay [1] was 0.0047 µM (active); in assay [2] it was 8.31 µM (active); in [3], 9.33 µM (active); in assay [12] it was 7.41 µM (active); in assay [9] it was 7.41 µM (active); in assay [5], 0.295 µM (active). The Potency was 0.467 µM (active) in [6] and 0.234 µM (active) in assay [11]. For the same compound, the activity (max response) in assay [7] is -20.9%.

With `COc1cc([C@@H]2c3cc4c(cc3[C@H](O)[C@H]3COC(=O)[C@@H]23)OCO4)cc(OC)c1OC`, the Potency was 0.372 µM (active) in [1]; 0.418 µM (active) in assay [2]; 0.526 µM (active) in [3]; 0.332 µM (active) in assay [4]; 0.469 µM (active) in [9]; 0.372 µM (active) in assay [10]. Further, the Potency in assay [5] was 0.296 µM (active); in assay [6] it was 0.296 µM (active); in assay [11] it was 0.264 µM (active); in [7], 0.631 µM (active); in [8], 0.501 µM (active).

For the compound `COc1cccc2c1C(=O)c1c(O)c3c(c(O)c1C2=O)C[C@@](O)(C(=O)CO)C[C@@H]3O[C@H]1C[C@H](N)[C@H](OC2CCCCO2)[C@H](C)O1` (some centres undefined), the Potency in assay [1] was 118 nM (active) and 59 nM (active); in assay [7], 3.16 µM (active) and 5.01 µM (active); in assay [8] it was 794 nM (active) and 8.91 µM (active). In addition, the Potency entry in assay [2], in assay [3], in assay [4], in assay [9], in [10] and in assay [11] was “inactive” in each case.
